Sampled rows, rich in hits. Any-hit rate of the full collection: about 11%.
AMA1 RON2 block: inhibitors of Plasmodium falciparum AMA1-RON2 interaction | Potency, µM (series often up to 58.2 µM), most hits filed as inhibitors | AlphaScreen AMA1-biotinylated RON2 peptide binding | 360,000 compounds, 0.2% hits; further: nearly all actives have a fitted effect of over 45% in size
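AMA1 (3D7) with his tag at 25 nM final met compounds first, then biotinylated RON2 peptide at 25 nM; detection used donor plus acceptor beads, 10 µg/mL apiece, read by AlphaScreen after 30 min at room temperature.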
HCV inh: HCV inhibition; Potency, µM (series often up to 41.8 µM), actives largely listed as inhibitors; 340,000 compounds, 3.4% hits; AID 651820; Huh7.5.1 HCVcc-Cre infection, luciferase reporter, 44 h
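1,000 cells/well; 4 h culture; + compound; + HCVcc-Cre (~0.5 moi); 44 h; luciferase substrate, RT 15 min; read 15 sec.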
Pf growth 96h: P. falciparum growth inhibition at 96 hours; P. falciparum luciferase reporter growth, 96 h; 320,000 compounds, 6.9% hits; AID 504834; Potency, µM (doses to about 28.7 µM), actives largely listed as inhibitors
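Plates of compound plus infected erythrocytes (2% hematocrit, 0.05% parasitemia final) incubate 96 hours, 37 C, 5% CO2. Detection reagent added; reduced luminescence from the parasites' luciferase reporter flags inhibition.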
Pf growth 48h: P. falciparum growth inhibition at 48 hours (one generation). Potency, µM (doses to about 28.7 µM), actives largely listed as inhibitors. 310,000 compounds, 5.9% hits. AID 504832. P. falciparum luciferase growth in erythrocytes, 48 h
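A one-generation exposure of luciferase-tagged malaria parasites in RPMI 1640/Albumax erythrocyte culture, 37 C and 5% CO2. Inhibition is inferred from decreased luminescence after adding detection reagent.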
Large screens that a line does not name were inactive. The call rests on the fitted dose curve; in most records, active means well fitted curve in the direction sought with a large enough effect; inconclusive means small, poorly fitted or top-dose-only effect, or another doubt; inactive means no such curve, though single readings can be large; an effect the other way counts as inactive or inconclusive.

COCCNC(=O)c1ccc2c(=O)n(CCCN3CCCC3=O)c(=S)[nH]c2c1	Pf growth 96h inconclusive, Pf growth 48h inconclusive
COc1ccc(-c2noc3c2-c2nc(-c4ccc(Cl)cc4)sc2CC3)cc1	Pf growth 96h inconclusive, Pf growth 48h inconclusive
O=C(COc1cccc(NC(=O)c2ccccc2)c1)c1ccc(F)cc1	HCV inh inconclusive
COc1ccc(S(=O)(=O)N2CCCCCC2)cc1NC(=O)Cc1ccccc1	Pf growth 48h inconclusive
CCCCCCN1Cc2ccccc2C1	none
FC(F)(F)c1cccc(Nc2cc(-c3ccccc3)nc3ncnn23)c1	none
CCN(CC)c1ccc(/C=N/NC(=O)CNC(=O)C2COc3ccccc3O2)c(O)c1 (stereo unspecified)	HCV inh 11µM, Pf growth 96h inconclusive, Pf growth 48h inconclusive
O=C(c1ccc2c(c1)OCO2)N(Cc1ccco1)C1(C(=O)NC2CCCCC2)CCCCC1	HCV inh 10µM (no result: Pf growth 48h)
Cc1ccc(NC(=O)CN2CCOCC2)c(Br)c1	Pf growth 96h inconclusive
COc1ccc(O)c(C(=O)c2cnc3c(c2)c(C)nn3C)c1	Pf growth 96h inconclusive, Pf growth 48h inconclusive
O=S(=O)(c1ccccc1)N1N=C(c2ccc(Br)cc2)CC1c1ccco1 (stereo unspecified)	HCV inh inconclusive, Pf growth 96h inconclusive, Pf growth 48h inconclusive
CCC(C)NC(=O)[C@H](CSCc1ccccc1)N1Cc2ccccc2C1=O (stereo partly specified)	Pf growth 96h 10µM
COc1cccc(Cn2nnc3c(=O)[nH]c(C4CCCN(C(=O)c5ccccc5Cl)C4)nc32)c1 (stereo unspecified)	Pf growth 48h inconclusive
CC(=O)NC(c1cccc(F)c1)c1nc(-c2cc(F)cc(Cl)c2)cs1 (stereo unspecified)	none (no result: HCV inh, Pf growth 96h, Pf growth 48h)
Cc1cccc(CN2C(=O)c3ccccc3S(=O)(=O)c3ccc(C(=O)NCCCN4CCCC4)cc32)c1	Pf growth 96h inconclusive, Pf growth 48h 10.4µM
CCc1ccc(NC(=O)COc2coc(CN3CCc4ccccc4C3)cc2=O)cc1	HCV inh inconclusive, Pf growth 96h inconclusive, Pf growth 48h 9.3µM
Fc1c(F)c(F)c(N=Cc2ccc3ncccc3c2)c(F)c1F	none
COc1ccc(CCNC(=O)c2cccc(S(=O)(=O)N3CCc4ccccc4C3)c2)cc1	HCV inh 14µM, Pf growth 96h inconclusive, Pf growth 48h 9.3µM
CC[C@H](C)[C@@H](C(=O)NCCCCCCCCCCC(=O)N1CCNCC1)n1cc(CCCCCN)nn1	Pf growth 96h inconclusive, Pf growth 48h inconclusive
COc1ccc(S(=O)(=O)N2CCOCC2)cc1NC(=O)c1cc2ccccc2o1	Pf growth 96h inconclusive, Pf growth 48h inconclusive
COc1ccc(C2C(C#N)=C(N)OC3=C2C(=O)CC(C)(C)C3)cc1OC (stereo unspecified)	Pf growth 96h inconclusive
N=c1c(C(=O)NCc2ccc3c(c2)OCO3)cc2c(=O)n3ccccc3nc2n1CC1CCCO1 (stereo unspecified)	HCV inh inconclusive, Pf growth 96h inconclusive, Pf growth 48h inconclusive
O=C(CN1CCN(c2ccc(O)cc2)CC1)Nc1cc(S(=O)(=O)N2CCCC2)ccc1Cl	HCV inh inconclusive, Pf growth 96h inconclusive, Pf growth 48h 9.3µM
Cc1cccc(NC(=O)CN2CCC(NC(=O)C3CCCCC3)CC2)c1C	Pf growth 96h 4.15µM
Cc1ccccc1NC(=O)c1sc2nc3c(c(-c4ccco4)c2c1N)CCC3	HCV inh 4µM, Pf growth 96h inconclusive, Pf growth 48h inconclusive
Cc1cc(N2CCN(S(=O)(=O)c3ccc(Cl)c(Cl)c3)CC2)c2ccccc2n1	HCV inh 11.2µM, Pf growth 48h 11.7µM
CC(C)(C)c1ccccc1OCC(=O)NCc1ccccc1	HCV inh inconclusive
COc1cc(N)c(Cl)cc1C(=O)OCC(=O)NCC1CCCCC1	HCV inh 10µM (no result: Pf growth 96h, Pf growth 48h)
Cc1cc(C)nc(NS(=O)(=O)c2ccc(NC(=O)c3ccc(O)cc3O)cc2)n1	Pf growth 96h inconclusive
CCN(CC)S(=O)(=O)c1ccc2c(c1)NC(=O)C1CCCN21 (stereo unspecified)	Pf growth 48h inconclusive
CCC1Oc2ccc(C)cc2N(CC(=O)NCC2CCCO2)C1=O (stereo unspecified)	none
Cc1ccc(CNC(=O)c2ccc(N3CCC4(CC3)CC(c3cccc(Br)c3)=NO4)c(N)c2)cc1	HCV inh inconclusive, Pf growth 96h inconclusive, Pf growth 48h inconclusive
Oc1ccccc1-c1n[nH]c(=S)n1Cc1ccco1	none (no result: Pf growth 96h)
CCCNC(=S)Nc1cc2oc3ccccc3c2cc1OC	HCV inh inconclusive, Pf growth 96h 3.3µM, Pf growth 48h inconclusive
COc1ccccc1/C=C/c1nc(S(=O)(=O)c2ccccc2)c(N(C)C)o1	HCV inh inconclusive, Pf growth 96h inconclusive, Pf growth 48h inconclusive
COc1cccc(/C=C/c2nc(S(=O)(=O)c3ccccc3)c(N(C)C)o2)c1	Pf growth 96h inconclusive, Pf growth 48h 10µM
O=C(CNC(=O)c1cccc(Cl)c1)N/N=C/C=C/c1ccccc1	none
CCc1ccc2nc3c(c(C(=O)O)c2c1)CCC3	Pf growth 96h inconclusive
Cc1ccc([C@@]2(OC(=O)c3ccccc3)C(=O)N(C(=O)OC(C)(C)C)c3ccccc32)cc1	none (no result: HCV inh, Pf growth 96h, Pf growth 48h)
CCOC(=O)c1cnc(-n2nc(C)cc2C)nc1NC1CCCC1	HCV inh 1.12µM, Pf growth 96h inconclusive, Pf growth 48h 1.47µM
CC(=O)Nc1ccc(S(=O)(=O)NCC(=O)OCC(=O)N2CCN(c3ccccc3)CC2)cc1	none
CCOC(=O)C1=CN(Cc2cccc(F)c2)S(=O)(=O)N(CC)C1c1ccccc1 (stereo unspecified)	HCV inh 0.562µM (no result: Pf growth 96h, Pf growth 48h)
CC(=O)c1ccc(OCCCC(=O)N2CCN(S(=O)(=O)c3ccc(C(C)C)cc3)CC2)cc1	HCV inh 10µM, Pf growth 96h 5.2µM, Pf growth 48h 9.3µM
CN1CCN(c2ccc(Nc3ccnc4cc(Cl)ccc34)cc2)CC1	HCV inh inconclusive, Pf growth 96h inconclusive, Pf growth 48h 0.0262µM
O=C(c1cn(Cc2ccccc2)nc1-c1ccccc1)N1CCN(c2ccccn2)CC1	HCV inh inconclusive, Pf growth 96h inconclusive, Pf growth 48h 15µM
O=C1Nc2cc(S(=O)(=O)N3CCCC3)ccc2N2CCCC12 (stereo unspecified)	Pf growth 48h 17µM
Oc1ccc2ccccc2c1C1Nc2cccc3cccc(c23)N1	AMA1 RON2 block inconclusive, Pf growth 48h inconclusive (no result: Pf growth 96h)
CC(C)=CC(=O)N1CCC(N2CCC(C(=O)N3CCOCC3)CC2)CC1	none
COc1cccc(CNS(=O)(=O)c2ccc3c(c2)CC(C)N3C(=O)C2CC2)c1 (stereo unspecified)	HCV inh inconclusive
O=C1NCC(COCc2ccccc2)O1 (stereo unspecified)	Pf growth 96h 5.22µM
CCCCCCNC(=O)c1c(O)c2cccc3c2n(c1=O)CCC3	Pf growth 96h inconclusive
COC(=O)CN(c1cc([N+](=O)[O-])ccc1OC)S(C)(=O)=O	Pf growth 96h 15µM
CN(C)N1C(N)=C(C#N)C(c2ccsc2)C2=C1CCCC2=O (stereo unspecified)	Pf growth 96h 9.3µM, Pf growth 48h inconclusive
CCCn1c(N2CCC(Cc3ccccc3)CC2)nc2c1c(=O)[nH]c(=O)n2C	HCV inh inconclusive, Pf growth 48h inconclusive
CCOC(=O)c1sc2ncn(/N=C/c3ccccn3)c(=O)c2c1C	Pf growth 96h 6.6µM (no result: AMA1 RON2 block, HCV inh)
CCCN(CC(=O)Nc1ccccc1C)C(=O)c1cccc(S(=O)(=O)N2CCc3ccccc3C2)c1	HCV inh 22µM, Pf growth 96h inconclusive, Pf growth 48h inconclusive

Assay outcomes from PubChem BioAssay.
